From PubChem
A selection follows.
aSyn UTR act = Activators via SNCA 5'UTR binding, MLPCN | alpha-synuclein 5'UTR reporter, activators screen | activity score, % (tested at 7.5 µM), hits read low | 300,000 tested, 7.1% active | AID 1814, 2009; in the data active means activity score below about -60%
An asterisk follows results filed as active.

SMILES	aSyn UTR act
O=C(Nc1ccc2oc(=O)ccc2c1)c1ccco1	-75*
CCC(CC)C(=O)Nc1ccc(Nc2ccccc2)cc1	-100*
Cn1nnnc1SCC(=O)Nc1nc2c(s1)CCCC2	-102*
CC(C)NC(=O)c1ccc2c3n(nc2c1)-c1ccccc1CO3	52
Cc1ccccc1/C=N\NC(=O)c1ccccc1-n1cccc1	-65*
COc1cc2c(cc1NC(=O)c1ccc3c(c1)OCO3)oc1ccccc12	-285*
COc1cc(/C=C(\C#N)c2nc3ccccc3[nH]2)ccc1Oc1ccc([N+](=O)[O-])cn1	-104*
O=C(Nc1nc2ccccc2[nH]1)c1cc(F)cc(F)c1	-148*
CCC(=O)NC(c1ccccc1)c1nc2ccccc2[nH]1 (configuration not stated)	-79*
Cc1cc2oc(=O)cc(CN3CCC(C)CC3)c2cc1C	-82*
Cc1ccc2cc(NC(=O)Cc3ccccc3)ccc2n1	-127*
Cn1c(=O)c(C(=O)NC2CCCCCC2)c(O)c2ccccc21	-72*
CN(C)c1ccc(N/C=C/C(=O)c2ccc(F)cc2)cc1	-120*
Cc1ccc2c(c1)C(=O)CC(c1ccc3c(c1)OCCO3)O2 (configuration not stated)	-96*
Cc1ccc(N/N=C/c2ccncc2)cc1	-120*
O=C(/C=C/Nc1ccc(Oc2ccccc2)cc1)c1ccco1	-201*
Cn1c(C(=O)NCc2cccs2)cc2oc3ccccc3c21	-261*
COc1ccc(C(=O)Cc2ccc3c(c2)OCO3)c(O)c1	-107*
N#C/C(=C/c1cccs1)c1ccccn1	-117*
O=C(CSc1ccccc1)NCCc1ccccc1	-62*
C/C(N)=C(/C#N)C(=O)COC(=O)c1cc2c(s1)CCC(C)C2 (configuration not stated)	-73*
Cc1ccc(C2CC(c3ccccc3)=NN2c2ccccc2)o1 (configuration not stated)	-232*
CCOC(=O)C1=C(COC(=O)/C=C/c2ccccc2Cl)NC(=O)NC1C (configuration not stated)	-70*
C=CCNCCCCOc1ccc(OCc2ccccc2)cc1	-80*
O=[N+]([O-])c1ccc(N/N=C\c2cccnc2)nc1	-84*
SMILES	aSyn UTR act
CCCCCCCn1c2c(c(=N)c3c1CCC3)CCCC2	83
O=C(Nc1nc2ccc(Cl)cc2s1)C1CCCO1 (configuration not stated)	-127*
CSc1ccccc1NC(=O)c1ccc(Br)o1	-78*
Cc1ccc(/C=N/Nc2ncc(Cl)cc2Cl)s1	-148*
O=C(Nc1nnc(-c2ccc(Cl)s2)o1)C1CCCCC1	-63*
O=C(Nc1ccc2nccnc2c1)Nc1ccccc1Cl	-90*
O=C(Nc1scc(-c2ccc(F)cc2)c1C(=O)O)c1ccco1	-77*
COc1ccccc1CCNC(=O)c1nc(-c2cccs2)no1	-93*
CC(c1ccon1)N(C)Cc1cn[nH]c1-c1ccc(-c2ccccc2)cc1 (configuration not stated)	-135*
O=C(Oc1c(CN2CCOCC2)cc(Cl)c2cccnc12)c1cccs1	108
Cc1ccc(N=Nc2ccc3ccccc3c2O)cc1	61
COc1cc(-c2noc(C)c2C#Cc2ccc(N)cc2)cc(OC)c1OC	88
COc1ccc(Cc2nn3c(-c4ccccc4Br)nnc3s2)cc1	37
c1ccc(-c2nnc(SCc3cn4ccsc4n3)o2)cc1	-75*
O=C(O)c1ccc(N/N=C/c2ccc(-c3cccc(Cl)c3)o2)cc1	-114*
CC(C)(C)Nc1ncnc2c1cnn2-c1ccccc1	-104*
Brc1ccc(-c2noc(CCc3ccccc3)n2)o1	-119*
COc1cccc(/C=N/NC(=O)c2ccc(-c3ccccc3)cc2)c1O	76
O=C(Cc1cccs1)N/N=C/C=C/c1ccccc1	-70*
O=S(=O)(c1cccc(-c2nnc(SCc3nc4ccccc4s3)o2)c1)N1CCOCC1	-187*
CSC1CCCCC1(O)CSc1nc2c(cc1C#N)CCCC2 (configuration not stated)	56
COc1ccc(Nc2ncccc2C(=O)O)cc1	-77*
Cc1cccc(-c2nc3ccccc3c(=O)[nH]2)c1	-111*
Cc1ccccc1C(=O)N/N=C/c1ccsc1C	-148*
CCCCNC(=S)N/N=C/c1cccc(OCC)c1O	-73*
SMILES	aSyn UTR act
CCCC(=O)Nc1ccc(-c2cn3cccnc3n2)cc1	-85*
c1ccc(-c2ccc(-c3ccncn3)cc2)cc1	-78*
CCN(Cc1ccncc1)C(=O)c1cc(COc2ccc(OC)cc2Cl)on1	-111*
Cc1ccc(-c2nnc(COC(=O)c3cccs3)o2)cc1	-64*
O=C(c1ccccc1)c1ccc2nc(-c3ccc(NC(=O)c4ccccc4Br)cc3)[nH]c2c1	75
CN(C)c1cccc(C(=O)Nc2cccc(F)c2)c1	-175*
COc1ccccc1/C=C/C(=O)c1ccc(Cl)cc1	-62*
CCC(C)(C)NC(=O)CCCSc1nc2ccccc2s1	-154*
CCCOc1ccc(OCCSc2ncccn2)cc1	-167*
O=[N+]([O-])c1cc(S(=O)(=O)/N=C(/c2ccccc2)N2CCOCC2)ccc1Cl	-83*
Nc1c(S(=O)(=O)c2cccc(Cl)c2)c2nc3ccccc3nc2n1/N=C/c1ccc(O)c(O)c1	89
CC(=O)Nc1nc2ccc(-c3nc4ccccc4o3)cc2s1	-108*
Cc1ccc(/C=C/c2nc3ccccc3s2)s1	71
